From PubChem BioAssay
HSF-1 act = increases HSF-1 driven luciferase reporter signal; NIH3T3-HGL HSF-1 luciferase reporter, MG132, 8 h; 100% = twice DMSO control signal; activation, % at 9 µM; 300,000 tested, 1.7% active; AID 504408;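 active = mean replicate activation of at least 50% with a set share of replicates each reaching 50%; inconclusive = only one of those two conditions met; inactive = mean below 50% and too few replicates reaching it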;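 also: 0% = median of the neutral control wells and 100% = twice that signal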
HSF1 inh = HSF1 inhibition; NIH3T3-HGL HSE-luciferase, MG132-induced, luminescence 8 h; active compounds read low; activity change, negative = inhibition, % at 7.5 µM (by protocol); 300,000 tested, 0.77% active;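 active = more than half of replicate wells show activity change below -50%, luminescence cut by over half; inconclusive = some wells, but at most half, below -50%; inactive = no replicate well below -50%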;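 also: luciferase reports HSF-1 transcriptional activity via heat shock element; 0% = median of DMSO wells and -100% = zero luminescence signal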
TLR4-MyD88 BLA = blocks binding of human TLR4 to MyD88; inhibition, % at 8.4 µM; O00206+Q99836; HeLa CL3-4 TLR4/MyD88 BLA complementation, FRET ratio; 200,000 tested, 0.18% active; in the data active = inhibition above about 25%;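 also: 0% = vehicle and 100% = reference inhibitor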
TLR9-MyD88 block = blocks human TLR9 binding to MyD88; CHO BLA complementation TLR9-MyD88, CCF4 FRET ratio; inhibition, % at 4.98 µM; 340,000 tested, 0.21% active;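 active = inhibition above the mean over all tested compounds plus 3 SD, cut at about 21% in these data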;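 also: 0% = DMSO only wells and 100% = clavulanate BLA inhibitor control wells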
NOD2 RIPK2 PPI = inhibitors of human NOD2-RIPK2 interaction | CHO BLA complementation NOD2-RIPK2, CCF4 ratio | inhibition, % at 4.98 µM | 360,000 tested, 0.38% active; in the data active = inhibition above about 21%;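 also: 0% = vehicle only and 100% = reference blocker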
Target sequence (O43353 whole entry, looked up): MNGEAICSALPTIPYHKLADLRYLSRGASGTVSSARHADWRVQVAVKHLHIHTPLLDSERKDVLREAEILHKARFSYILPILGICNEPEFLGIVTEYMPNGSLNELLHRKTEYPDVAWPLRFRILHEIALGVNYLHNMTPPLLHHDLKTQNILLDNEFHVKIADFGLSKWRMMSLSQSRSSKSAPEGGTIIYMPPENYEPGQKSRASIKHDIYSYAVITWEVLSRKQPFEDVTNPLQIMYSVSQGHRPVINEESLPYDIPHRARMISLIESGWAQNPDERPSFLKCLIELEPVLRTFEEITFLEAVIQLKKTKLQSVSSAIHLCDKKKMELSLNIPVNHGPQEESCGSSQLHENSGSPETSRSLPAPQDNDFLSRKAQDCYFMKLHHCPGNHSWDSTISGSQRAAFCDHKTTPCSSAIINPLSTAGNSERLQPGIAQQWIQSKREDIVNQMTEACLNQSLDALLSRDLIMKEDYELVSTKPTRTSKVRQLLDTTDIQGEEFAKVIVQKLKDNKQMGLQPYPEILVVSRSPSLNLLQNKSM
* = called active by the depositor; ? = inconclusive; . = not tested or not shown. This is a sample that favours compounds with a hit; in the whole collection about 2.4% have one here.

SMILES | HSF-1 act | HSF1 inh | TLR4-MyD88 BLA | TLR9-MyD88 block | NOD2 RIPK2 PPI
CCCC(CCC)C(=O)Nc1ccc2c(c1)N(C(=O)CCN1CCN(C)CC1)c1ccccc1CC2 | -68 | -63* | -2 | -2 | -4
Cc1ccc(CNc2c(C=O)c(=O)[nH]c3ccccc23)cc1 | 63* | 17 | . | -6 | 5
Cc1ccsc1C(=O)OCC(=O)NC1CCCC(C)C1C (stereo not drawn) | . | . | . | 5 | -1
O=C(CSc1nc2ccc(Nc3nc(N4CCOCC4)nc(N4CCOCC4)n3)cc2s1)Nc1ccccc1F | . | . | . | -8 | -5
Cc1ccc(C(=O)/C=C/c2ccc(-c3ccc(C)cc3)o2)cc1 | 56* | 27 | 6 | 0 | -7
Cc1ccc(N=Nc2ccc(O)cc2)c(Br)c1 | 61* | 21 | . | 0 | 0
Cc1cc(N2CCCC2)nc2ccc(NC(=S)NCCCN3CCC(C)CC3)cc12 | 54* | 14 | 8 | 2 | -3
COC(=O)C1=C(C(=O)OC)[C@]2([C@H]3CCCCN[C@@H](Cc4ccccc4)C(=O)N3Cc3ccccc3)C=C[C@H]1O2 | . | . | . | 6 | -2
Oc1ccccc1C(Nc1nccs1)c1ccc2cccnc2c1O (stereo not drawn) | -64 | -57* | . | -4 | -1
CCCCN(C(=O)c1c(C)noc1C)c1c(N)n(CCC)c(=O)[nH]c1=O | . | . | . | 1 | -6
Cc1c(-c2nc(N)nc(Nc3ccccc3)n2)oc2ccccc12 | 76* | 38 | 1 | 0 | -3
CC(C)CNC(=O)C1CCN(Cc2ccc(OCc3ccccc3)cc2)CC1 | -71 | -61* | -17 | 2 | -6
O=C1COc2ccc(S(=O)(=O)CCC(=O)NC3CCCCC3)cc2N1 | 15 | 10 | . | 3 | 2
CC(/C=C/C(=O)c1ccc(C)cc1)=C\c1ccccc1 | 15 | 9 | 1 | 3 | 5
COc1cccc(C2=CC(c3ccc(N(C)C)cc3)n3ncnc3N2)c1 (stereo not drawn) | 10 | 3 | -3 | . | .
CC[C@@H]1CCC[C@@H](O)[C@@H](C)C(=O)O[C@H](C)[C@@H](C)C/C=C(C)/C(OC)=C\C(=O)N(C)C([C@@H](C)CC)C(=O)N(C)[C@@H](C(C)C)C(=O)N(C)[C@@H](COC)C(=O)N2CCC[C@H]2C(=O)N(C)[C@@H](C(C)C)C(=O)N2CCC[C@H]2C(=O)O1 (stereo partly drawn) | . | . | . | . | 2
O=C(CSc1c2c(nc3ccccc13)CCCC2)NCc1ccco1 | 86* | 40 | -2 | 6 | -3
C=CCn1c(COc2ccc(CC)cc2)nnc1SC/C(O)=C(\C#N)c1nc2ccccc2[nH]1 | 80* | 33 | 5 | -3 | -9
O=[N+]([O-])c1cccc(C(=Nc2ccc(Cl)cc2)NO)c1 | -2 | 12 | -4 | -6 | 2
O=C(NCc1ccccc1Br)c1cccc2c1C(=O)c1ccc(N3CCC(Cc4ccccc4)CC3)cc1S2(=O)=O | . | . | . | 15 | 8
COc1ccccc1C(=O)O/N=C(\N)c1ccccn1 | -10 | 14 | . | 1 | -6
C1CCN(C2CCN(c3nc4nonc4nc3N3CCSCC3)CC2)C1 | 0 | 3 | -8 | 4 | -7
CC(=O)c1ccc(NC(=O)COC(=O)c2ccc(F)cc2F)cc1 | -4 | -6 | . | -2 | 4
O=C(NNC(=S)Nc1ccc(Cl)cc1)c1ccccc1OC(F)F | 59* | 19 | 5 | -5 | 2
CCN1C(=O)c2cccc3c(S(=O)(=O)Nc4ncccc4C)ccc1c23 | 89* | 41 | 2 | -3 | 0
SMILES | HSF-1 act | HSF1 inh | TLR4-MyD88 BLA | TLR9-MyD88 block | NOD2 RIPK2 PPI
CC(=O)c1nn(-c2cccc(Br)c2)cc1C(=O)c1ccc(Cl)cc1 | 84* | 43 | -2 | 0 | -4
CC(/C=N/N1CCN(c2ccc(C)cc2)CC1)=C\c1ccccc1 | -1 | 5 | 8 | -12 | -5
C=C1C(=O)O[C@@H]2C[C@@H](C)[C@@H]3C=CC(=O)[C@@]3(C)[C@@H](OC(C)=O)[C@H]12 | -87 | -86* | . | . | .
COc1cc(C(=O)OCC(=O)NC(N)=O)cc(CN2C(=O)c3ccccc3C2=O)c1OC | 4 | -5 | . | -8 | 0
CN1CCC(N(C)C(=O)c2ccc(Cl)c(S(=O)(=O)N3CCOCC3)c2)CC1 | . | . | . | -1 | 7
CCCCn1c(N)c(N(CC(C)C)C(=O)c2cccc(S(=O)(=O)N3CCCCCC3)c2)c(=O)[nH]c1=O | -3 | -6 | . | -2 | -7
COc1ccc(CNC(=O)c2c(C)nc3ccccn23)cc1 | 5 | 1 | -20 | 8 | 4
CCOc1ccc(CCN2C(=O)C(=O)N([C@H](CCCN(C)Cc3ccccc3)CNCc3ccccc3)C[C@@H]2C(C)C)cc1 | -16 | -4 | . | . | .
CCOC(=O)c1cc2c(c(CSc3nc4ccccc4c(=O)n3Cc3ccco3)c1)OCOC2 | 58* | 17 | 10 | -4 | -3
O=C(c1cc(COc2ccc(F)cc2Cl)on1)N1CCCCCC1 | 60* | 46 | . | 3 | 5
OC(c1ccccc1)(c1nc(/C=C/c2ccc(C(F)(F)F)cc2)cs1)C(F)(F)F (stereo not drawn) | . | . | . | . | -5
COc1cccc(OC)c1C(=O)Nc1nc2cc3c(cc2s1)OCO3 | -1 | -2 | . | -1 | -2
COC(=O)c1cc(=O)n(Cc2cccs2)c(=Nc2ccc(F)cc2)s1 | 52* | 45 | -9 | -1 | 0
C#CCOCCOCCOCCNc1nc(N2CCN(C(=O)CCCCCCCCCCNC(=O)[C@@H](CCSC)n3cc(CCO)nn3)CC2)nc(N2CCN(C(=O)CCCCCCCCCCNC(=O)[C@H](CO)n3cc(CCCCCN)nn3)CC2)n1 | . | . | . | 1 | 8
S=C(c1ccc(-c2ccc(Br)cc2)o1)N1CCCCC1 | 62* | 16 | -6 | -3 | 5
CCCCn1c(N)c(N(CC(C)C)C(=O)c2cccc(S(=O)(=O)N3CCCCC3)c2)c(=O)[nH]c1=O | -77 | -71* | . | 3 | -6
Cn1cc(NC(=O)OCc2ccc(Cl)cc2)c(C(F)(F)F)n1 | 56* | 38 | 6 | -3 | -11
CC(C)c1ccc(-c2nnn(CCC#N)n2)cc1 | 10 | 7 | 17 | 6 | 6
COc1ccc2c(c1)c1c(c(=O)n(-c3ccc(C)cc3)c(=O)n1CC(=O)NCC1CCCO1)n2C (stereo not drawn) | . | . | . | 5 | -2
COc1ccc(CN=Cc2c(O)[nH]c3ccccc23)cc1 | 17 | 1 | -3 | -10 | -2
C#CCOCCOCCOCCNc1nc(N2CCN(C(=O)CCCCCCCCCCNC(=O)[C@@H](CCSC)n3cc(CCO)nn3)CC2)nc(N2CCN(C(=O)CCCCCCCCCCNC(=O)[C@H](CCCN=C(N)N)n3cc(C[C@@H](C)CC)nn3)CC2)n1 | . | . | . | -1 | 41*
O=C(COC(=O)c1cc(S(=O)(=O)N2CCOCC2)ccc1Cl)Nc1ccccc1Cl | . | . | . | -7 | 3
Cc1nc(SCC(=O)NCC2CCCO2)[nH]c(=O)c1C (stereo not drawn) | -67 | -56* | . | 5 | -5
O=C1C2CC=CCC2C(=O)N1c1ccc(NCCc2ccccc2)c([N+](=O)[O-])c1 (stereo not drawn) | 70* | 35 | 3 | 3 | -2
COc1ccccc1C(=O)COC(=O)CNC(=O)c1ccc(Br)o1 | -1 | -4 | . | 0 | -5
CCOC(=O)CN1CC23C=CC(O2)C(C(=O)NC2CCCCC2)C3C1=O (stereo not drawn) | -92 | -89* | 5 | -2 | -6
COc1ccc(C(=O)CC(=O)C(=O)Nc2cccc([N+](=O)[O-])c2C)cc1 | 58* | 19 | . | 1 | -8
